Screens: PubChem BioAssay, National Center for Advancing Translational Sciences (NCATS)
KDM5B inhibitor: Primary screen for KDM5B Histone Demethylases FDH-coupled qHTS; Lysine-specific demethylase 5B (Homo sapiens), Q9UGL1; KDM5B demethylase, FDH-coupled NADH fluorescence (FDH is formaldehyde dehydrogenase); Potency, µM (highest dose often 57.7 µM), most hits filed as inhibitors; 220,000 tested, 2.6% active; AID 1347165, 2019; active means well fitted inhibition curve with a large enough effect; further: 0% is about no effect; nearly all actives have a fitted effect of over 70% in size
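qHTS format, multiple compound concentrations. Buffer 50 mM HEPES pH 7.5/0.01% Tween-20; 200 nM KDM5BΔAP final; 10 min compound preincubation; substrate-mix levels 12.5 µM peptide, 25 µM α-KG, 0.25 mM NAD⁺; 30 min RT; ΔRFU.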
* = called active by the depositor; i = inactive. The sample as a whole holds a higher share of hits than the screen did. Potency means the concentration at half of the fitted maximal effect.

SMILES | KDM5B inhibitor
COc1ccc(F)cc1C(=O)/C=C/c1ccc(SC)cc1 | i
Cc1ccc(/C=C2\Cc3ccccc3C2=O)cc1 | i
O=C(c1ccccc1)N(Cc1ccco1)c1ccccn1 | i
O=C(Cn1ccn2nc(-c3ccc(Cl)cc3)cc2c1=O)Nc1ccc(Br)cc1F | i
O=C(Nc1cccc(F)c1)c1ccc2ccccc2n1 | i
CCCCOc1ccc(NC(=O)c2ccc(Cl)cc2)c2cccnc12 | i
O=C(CCc1ncc(-c2ccc(F)cc2)o1)N1CCC(n2cccc2)CC1 | i
COc1ccc2cc(C(=O)N3CCC(C)(C(=O)NCc4ccccc4)CC3)[nH]c2c1 | i
Cn1c(=O)c2c(nc(NCC(O)CO)n2Cc2c(F)cccc2Cl)n(C)c1=O (centres undefined) | i
Cc1cc(C[C@@H]2COC[C@@H]2NC(=O)c2ccc(-c3noc(C4CC4)n3)cc2)on1 | i
COc1ccc(NC(=O)Cn2c(N3CCc4ccccc4C3)nc(C)cc2=O)cc1OC | i
CC(C)(C)CC(=O)N1CCN2C(=O)c3cc(-c4ccccc4)ccc3NC(=O)[C@H]2C1 | 31.6µM*
COc1ncccc1-c1cccc(CCOc2cnc3c(ccn3CC(=O)O)c2)c1 | 39.8µM*
Cc1noc(C)c1-c1cccc(CCOc2cnc3c(ccn3CC(=O)O)c2)c1 | 39.8µM*
Cc1ccsc1C(=O)Nc1ccc(-c2nnc3n2CCCC3)cc1 | i
Clc1ccc(NCc2nnc3n2CCCCC3)cc1Cl | i
CSc1cccc(NC(=O)N(C)CCc2noc(-c3ccc(C(=O)N4CCCCC4)cc3)n2)c1 | i
c1ccc(-c2nc(C3CC3)no2)c(OC2CNC2)c1 | i
COc1ccc(-c2noc(C(=O)O)c2[C@@H](C)NC(=O)Cc2ccccc2)cc1 | i
O=C(c1ccccc1)N1Cc2ccccc2CC2(CCCN2Cc2cccnc2)C1 (centres undefined) | i
N#Cc1ccnc(N2CCN(C(=O)Nc3ccc(F)cc3)CC2)c1 | i
COc1cc(-c2ncccc2C(=O)N2CCCC2)cc(OC)c1OC | i
COc1ccc(C(=O)N2CCc3cn(C)c4cccc(c34)C2)c(C)c1 | i
CCc1ccc(C(=O)N(CC#N)C2CC2)cc1 | i
Cc1cc(F)cc(CN2CCc3nc(C(=O)NCc4ccncc4)oc3CC2)c1 | i
SMILES | KDM5B inhibitor
Cc1ccccc1-c1nnc(SCC(=O)Nc2nncs2)n1C | i
CC(C)(C)NC(NC(=O)c1ccc(C(C)(C)C)cc1)C(Cl)(Cl)Cl (centres undefined) | i
CCCCNC(=S)N(C)N | i
Cc1cnc(NC(=O)c2ccc3c(c2)OCCN(CCC(F)(F)F)C3)s1 | i
CN(C)c1cccc(-c2n[nH]c3c2CC(=O)N(CC2CC2)C3)c1 | 20µM*
Cc1ncoc1C(=O)N1CCC2(CC1)CCC(O)(CN(C)C)CC2 | i
CCC(C)NC(=O)c1cc2n(n1)CC(c1ccc3c(c1)OCO3)OC2 (centres undefined) | i
CCc1ccc(NC(=O)c2ccccc2SCC(=O)NCc2ccco2)cc1 | i
COCCNC(=O)[C@@H]1Cc2cn(Cc3ccncc3)c3cccc(c23)[C@H](CC(C)C)N1 | i
ClC(C[n+]1ccccc1)C[n+]1ccccc1 | i
Cc1cc(C)cc(OCc2nnc(SCC(=O)NC3CCCCCC3)n2C)c1 | i
CCCn1c(=O)n(CC(=O)NCc2nnc3n2CCC3)c2ccccc21 | i
O=C(COC(=O)C1CCOCC1)c1ccc2c(c1)OCO2 | i
C[S+](=O)([O-])N1CC2ON=C(C(=O)NCc3cccnc3)C2C1 (centres undefined) | i
O=C(c1nnc(COc2cc(F)cc(F)c2)n1-c1ccccc1)N1CCC[C@@H]1c1cccc(F)c1 | i
COc1ccccc1CNCCCO | i
Cc1ncc(CO)c(CN2CCC3(CC2)Cc2ccccc2CNC3=O)c1O | 70.8µM*
CCc1ccc(NC(=O)C2=CC(c3ccc4c(c3)OCO4)=NS(=O)(=O)N2C)cc1 | i
CCN(CC)c1cc(CCC(=O)NCc2cc(OC)ccc2OC)ccn1 | 14.1µM*
O=C(CSc1ncnc2nc[nH]c12)Nc1ccccc1 | i
Cc1ccc(-c2ccc3nnc(CNC(=O)COc4ccccc4)n3n2)cc1 | 35.5µM*
N#Cc1cn(CC(=O)Nc2cccc(Cl)c2Cl)c2ccccc12 | i
O=C(CCC(=O)c1ccc(Cl)cc1)OCC(=O)c1cccc([N+](=O)[O-])c1 | i
OC12CC3CC(C1)CC(NCc1ccco1)(C3)C2 | i
CNC(=O)c1cc(-c2ccc(CO)cc2)cc2c1OCCN2Cc1cccnc1 | 28.2µM*
SMILES | KDM5B inhibitor
CCC(C(=O)Nc1ccc2c(c1)CN(Cc1ccccc1OC)C(=O)C(C)O2)c1ccccc1 (centres undefined) | i
Cc1ccc(/C=C(/C#N)C(=O)C(C)C)cc1C | i
N#Cc1nc(-c2ccco2)oc1N1CCN(C(=O)c2ccc(F)cc2F)CC1 | i
CCc1ccc(C(=O)N2CCCC(c3noc(-c4cc5c(=O)[nH]c(C)cn5n4)n3)C2)cc1 (centres undefined) | 25.1µM*
COCCNC(=O)c1ccc(OC2CCN(Cc3cccc4nonc34)CC2)c(Cl)c1 | i
CC(=O)c1cn(CC(=O)N2CCC(C(=O)O)CC2)c2ccccc12 | i
O=C(NCCN1CCCCCC1)c1n[nH]c(=O)c2ccccc12 | i
COc1ccc(C(=O)N[C@H]2COC[C@H]2Cc2cc(C)no2)c(OC)n1 | i
Cc1ncccc1C(=O)N1CC(Oc2ccc(-c3nc(-c4ccccc4)no3)cc2)C1 | i
CCc1nc(N2CCOCC2)ncc1C(=O)O | 25.1µM*
O=C(O)CN1CCCC1 | i
Cc1ccc(Cl)cc1NC(=O)COC(=O)c1nn(C)c(=O)c2ccccc12 | i
Cc1ccc(C)c(Cn2nc(-c3ccc(C)c(S(=O)(=O)N4CCCC4)c3)ccc2=O)c1 | i
CCNc1nc2c(s1)C(c1cccc(F)c1)CC(=O)N2 (centres undefined) | 25.1µM*
COc1cc(F)ccc1-c1cc(C(=O)NCCc2cnc[nH]2)c2c(c1)N(C)CCO2 | 39.8µM*
CC(C)CNC(=O)c1ccc(-c2nnc3ccc(NC(=O)C4CC4)cn23)cc1 | 14.1µM*
Cc1nc(C(=O)NC2CCCC2)ccc1C#N | i
CC1(C(=O)NC2CC2)CCc2cnc(Nc3ccccc3)nc21 (centres undefined) | i
O=C(NCCN1CCCCC1)c1cccnc1N1CC2CC(C1)[C@H]1CCCC(=O)N1C2 (some centres undefined) | 28.2µM*
COc1ccc(-c2cc(CNC(=O)c3cn(CCN)nn3)no2)cc1 | i
Cc1ccc(Nc2nnc(SC(C)C#N)s2)cc1 (centres undefined) | i
CCCC(C(=O)NC(C)C)c1ccccc1 (centres undefined) | i
Cc1ccc(-c2ccc3nnc(CNC(=O)c4ccc(F)c(F)c4)n3n2)cc1 | 28.2µM*
CN(C)C(=O)c1[nH]cnc1C(=O)NCC(C)(C)C | i
COC(=O)c1nc2n(n1)C(c1cccc(Br)c1)C(C(=O)Nc1ccc(C)cc1C)=C(C)N2 (centres undefined) | i
O=C(N/N=C/c1cccc(F)c1)C1CC1 | i
Cc1cc(-c2ccnc(-c3nnc(C)n3CCN3CCOCC3)c2)ccn1 | i
Cc1ccc(NC(=O)N2CCN(C(=O)c3nsc4ccccc34)CC2)cc1C | i
CCc1cccc2c(C(=O)CN3CCN(C(C)C(=O)NC4CC4)CC3)c[nH]c12 (centres undefined) | i
Fc1ccc(CCNC(=S)NCc2ccc(Cl)cc2)cc1 | i
